Assay [1] can be described thus: NCI Yeast Anticancer Drug Screen. Data for the rad50 strain (AID 155).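 Further: 0% = growth of vehicle-only cultures of the same strain.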 Particulars: S. cerevisiae rad50 strain growth inhibition, stronger effect = higher value. The method in brief: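 Relative growth inhibition (compound vs vehicle) was measured in yeast with a defined repair-gene alteration.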
Assay [2] can be described thus: NCI Yeast Anticancer Drug Screen. Data for the mec2-1 strain (AID 157). The conditions noted are these: S. cerevisiae mec2-1 strain, stronger effect = higher value. The procedure, abridged: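 Each compound was tested on mec2-1 yeast, a strain altered in DNA damage repair or cell cycle control. Growth inhibition is reported relative to vehicle.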
A short description of assay [3]: NCI Yeast Anticancer Drug Screen. Data for the sgs1 mgt1 strain (AID 161).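 Further: 0% = growth of cultures given vehicle only.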 The conditions noted are these: S. cerevisiae sgs1 mgt1 strain, stronger effect = higher value. The method in brief: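 Genetically altered yeast, compound exposure, growth inhibition relative to vehicle.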
Assay [4] in a line: NCI Yeast Anticancer Drug Screen. Data for the cln2 rad14 strain (AID 165).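 Further: 0% = growth equal to vehicle treated cultures.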 The conditions noted are these: S. cerevisiae cln2 rad14 strain, stronger effect = higher value. The method in brief:
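Test compounds were added to cln2 rad14 yeast cultures; inhibition of growth was then determined by comparison with vehicle treatment.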

Assay [5] in a line: NCI Yeast Anticancer Drug Screen. Data for the bub3 strain (AID 167). Particulars: S. cerevisiae bub3 mutant strain, stronger effect = higher value. The procedure, abridged: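 Screening used yeast with an engineered genetic alteration affecting cell cycle control. Compound-exposed cultures were compared with vehicle cultures, and reduced growth was taken as inhibition.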
A short description of assay [6]: NCI Yeast Anticancer Drug Screen. Data for the mlh1 rad18 strain (AID 175). Particulars: S. cerevisiae mlh1 rad18 strain growth inhibition, stronger effect = higher value. The procedure, abridged: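 Inhibition values reflect reduced growth of mutant yeast versus vehicle-treated controls following compound exposure; the mutations affect DNA damage repair.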
Setting [7] is: at 5.0 µM (retest, dose inferred, filed as 0.5).
The mark [8] stands for this setting: at 50.0 µM (retest, dose inferred, filed as 5.0).

Each structure is given as a SMILES string. This is part of a sample that, as a whole, favours compounds with a hit. Of some 79,000 tested, about 15% had one in any assay. A number with no mark means an inactive call. Calls of active or inactive are those of the source. No stated cut-off is given here; in the data, active means growth inhibition above about 70%; inactive means the rest.

From PubChem BioAssay (NCI) come the findings set out here.

As to `COc1ccc(C2=Nc3cc(C)c(C)cc3NC(c3ccccc3)C2)cc1` (configuration not stated), the growth inhibition was 11% in assay [1] (setting [7]); 11% in assay [1] (setting [8]); 43.2% in assay [1] (at 50.0 µM); 7% in assay [2] (setting [7]); 7% in assay [2] (setting [8]); 69.8% in assay [2] (at 50.0 µM). In addition, the growth inhibition in assay [3] (setting [7]) is 21%; in assay [3] (setting [8]) it was 21%; in assay [3] (at 50.0 µM) it was 66.9%; in assay [4] (setting [7]), 1%; in assay [4] (setting [8]) it was 1%; in assay [4] (at 50.0 µM) it was 9.5%. Also, the growth inhibition in assay [5] (setting [7]) is 35%; in assay [5] (setting [8]), 35%; in assay [5] (at 50.0 µM), 74.7% (active); in assay [6] (setting [7]) it was 19%; in assay [6] (setting [8]) it was 19%; in assay [6] (at 50.0 µM), 51%.
As to `O=C(CSc1cc[o+]cc1)c1cccc([N+](=O)[O-])c1`, the growth inhibition in assay [1] (setting [7]) is 0%; in assay [1] (setting [8]), 49%; in assay [1] (at 50.0 µM), 65.8%; in assay [2] (setting [7]) it was 2%; in assay [2] (setting [8]), 87% (active); in assay [2] (at 50.0 µM), 81.8% (active). Moreover, the growth inhibition in assay [3] (setting [7]) was 4%; in assay [3] (setting [8]), 86% (active); in assay [3] (at 50.0 µM), 68%; in assay [4] (setting [7]), -5%; in assay [4] (setting [8]), 53%; in assay [4] (at 50.0 µM) it was 78.5% (active). Also, the growth inhibition in assay [5] (setting [7]) is 4%; in assay [5] (setting [8]), 92% (active); in assay [5] (at 50.0 µM), 97.1% (active); in assay [6] (setting [7]), -3%; in assay [6] (setting [8]), 85% (active); in assay [6] (at 50.0 µM), 93.5% (active).
For the compound `CCCCNC(=S)NC1OC(CO)C(O)C(O)C1O` (configuration not stated), the growth inhibition in assay [1] (setting [7]) was 2%; in assay [1] (setting [8]) it was 7%; in assay [1] (at 50.0 µM) it was 99.3% (active); in assay [2] (setting [7]), 2%; in assay [2] (setting [8]), 10%; in assay [2] (at 50.0 µM) it was 99.4% (active). Also, the growth inhibition is -1% in assay [3] (setting [7]); 0% in assay [3] (setting [8]); 99.5% (active) in assay [3] (at 50.0 µM); -4% in assay [4] (setting [7]); -3% in assay [4] (setting [8]); 99% (active) in assay [4] (at 50.0 µM). In addition, the growth inhibition is -4% in assay [5] (setting [7]); -4% in assay [5] (setting [8]); 99.2% (active) in assay [5] (at 50.0 µM); -1% in assay [6] (setting [7]); 20% in assay [6] (setting [8]); 99% (active) in assay [6] (at 50.0 µM).
Consider `Cc1cccc(C)c1N=Nc1c(C)nc(N)nc1-c1ccccc1`, for which the growth inhibition in assay [1] (setting [7]) is 0%; in assay [1] (setting [8]) it was 88% (active); in assay [1] (at 50.0 µM) it was 96.8% (active); in assay [2] (setting [7]) it was 12%; in assay [2] (setting [8]) it was 95% (active); in assay [2] (at 50.0 µM), 96.4% (active). Also, the growth inhibition in assay [3] (setting [7]) was 5%; in assay [3] (setting [8]) it was 96% (active); in assay [3] (at 50.0 µM), 95.5% (active); in assay [4] (setting [7]), -4%; in assay [4] (setting [8]), 90% (active); in assay [4] (at 50.0 µM) it was 94.3% (active). Besides, the growth inhibition in assay [5] (setting [7]) is -7%; in assay [5] (setting [8]), 93% (active); in assay [5] (at 50.0 µM), 96.3% (active); in assay [6] (setting [7]), -4%; in assay [6] (setting [8]) it was 91% (active); in assay [6] (at 50.0 µM), 95.3% (active).
`CC(C)c1ccc2c(c1)CCC1C(C)(CNC(=O)S)CCCC21C.[Zn+2]` (configuration not stated): the growth inhibition in assay [1] (setting [7]) was 9%; in assay [1] (setting [8]), 13%; in assay [1] (at 50.0 µM), -8.15%; in assay [2] (setting [7]) it was 8%; in assay [2] (setting [8]), 30%; in assay [2] (at 50.0 µM), 46.8%. Also, the growth inhibition in assay [3] (setting [7]) was 5%; in assay [3] (setting [8]), 40%; in assay [3] (at 50.0 µM) it was -10.6%; in assay [4] (setting [7]), 10%; in assay [4] (setting [8]), 4%; in assay [4] (at 50.0 µM), 38.5%. Also, the growth inhibition was 6% in assay [5] (setting [7]); 35% in assay [5] (setting [8]); 2% in assay [5] (at 50.0 µM); 5% in assay [6] (setting [7]); 29% in assay [6] (setting [8]); -10.6% in assay [6] (at 50.0 µM).
Turning to `CCCCCCN(CCCCCC)CCCCCC`, the growth inhibition is 3% in assay [1] (setting [7]); -4% in assay [1] (setting [8]); 28.6% in assay [1] (at 50.0 µM); -2% in assay [2] (setting [7]); -7% in assay [2] (setting [8]); 10.8% in assay [2] (at 50.0 µM). Also, the growth inhibition in assay [3] (setting [7]) is 0%; in assay [3] (setting [8]), -2%; in assay [3] (at 50.0 µM) it was 9.75%; in assay [4] (setting [7]) it was -37%; in assay [4] (setting [8]), -6%; in assay [4] (at 50.0 µM), 3.55%. Moreover, the growth inhibition in assay [5] (setting [7]) was 10%; in assay [5] (setting [8]) it was 12%; in assay [5] (at 50.0 µM), 7.8%; in assay [6] (setting [7]), -3%; in assay [6] (setting [8]) it was 3%; in assay [6] (at 50.0 µM), 35.8%.
Regarding `CCCCCCCCCCCCCCCCCC[N+](C)(C)Cc1ccc(C[N+](C)(C)CCCCCCCCCCCCCCCCCC)cc1`, the growth inhibition in assay [1] (setting [7]) was -5%; in assay [1] (setting [8]) it was 22%; in assay [1] (at 50.0 µM), 1.5%; in assay [2] (setting [7]), -3%; in assay [2] (setting [8]), 7%; in assay [2] (at 50.0 µM), 35.3%. The growth inhibition was 5% in assay [3] (setting [7]); 51% in assay [3] (setting [8]); 71.3% (active) in assay [3] (at 50.0 µM); -2% in assay [4] (setting [7]); -9% in assay [4] (setting [8]); 44.9% in assay [4] (at 50.0 µM). The growth inhibition was -4% in assay [5] (setting [7]); 11% in assay [5] (setting [8]); 5.05% in assay [5] (at 50.0 µM); -3% in assay [6] (setting [7]); 26% in assay [6] (setting [8]); 8.2% in assay [6] (at 50.0 µM).
On to `C1=C(c2ccccc2)C(c2ccccc2)C(c2ccccc2)C/C1=N/OCCN1CCCC1` (configuration not stated), for which the growth inhibition in assay [1] (setting [7]) was 30%; in assay [1] (setting [8]), 99% (active); in assay [1] (at 50.0 µM), 99% (active); in assay [2] (setting [7]) it was 55%; in assay [2] (setting [8]), 99% (active); in assay [2] (at 50.0 µM) it was 99.6% (active). In addition, the growth inhibition in assay [3] (setting [7]) was 17%; in assay [3] (setting [8]) it was 100% (active); in assay [3] (at 50.0 µM) it was 99.6% (active); in assay [4] (setting [7]), -9%; in assay [4] (setting [8]) it was 98% (active); in assay [4] (at 50.0 µM) it was 55.1%. Also, the growth inhibition in assay [5] (setting [7]) was 39%; in assay [5] (setting [8]), 99% (active); in assay [5] (at 50.0 µM) it was 99.2% (active); in assay [6] (setting [7]), 78% (active); in assay [6] (setting [8]) it was 99% (active); in assay [6] (at 50.0 µM), 97.7% (active).
Take `CC(C)c1cc(=O)c2cc3[nH]c4ccccc4c3cc2[nH]1`: the growth inhibition was -2% in assay [1] (setting [7]); 92% (active) in assay [1] (setting [8]); 49.9% in assay [1] (at 50.0 µM); -2% in assay [2] (setting [7]); 87% (active) in assay [2] (setting [8]); 52.8% in assay [2] (at 50.0 µM). For the same compound, the growth inhibition in assay [3] (setting [7]) was -69%; in assay [3] (setting [8]) it was 96% (active); in assay [3] (at 50.0 µM) it was 50.9%; in assay [4] (setting [7]), -18%; in assay [4] (setting [8]), 81% (active); in assay [4] (at 50.0 µM), 68.5%. Moreover, the growth inhibition in assay [5] (setting [7]) is -2%; in assay [5] (setting [8]) it was 94% (active); in assay [5] (at 50.0 µM), 10.6%; in assay [6] (setting [7]), -9%; in assay [6] (setting [8]) it was 86% (active); in assay [6] (at 50.0 µM), 54.2%.
